# ATXN2 expr inh: reduces ATXN2 reporter expression in HEK-293 cells. HEK-293 ATXN2-luciferase reporter, luminescence, 24 h. Potency, µM (highest dose often 57 µM), without a hit: at the top dose activity change, negative = inhibition, actives largely listed as inhibitors. hit rate 0.72% among 360,000. AID 1745845; further: potency means the concentration at half of the fitted maximal effect; on the % scale 0 is the no-effect control and ±100 the full control effect; nearly all actives have a fitted effect of over 55% in size
#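 qHTS (up to 57 uM final) was run with 24 h compound exposure of reporter cells at 37 °C. Each well was multiplexed: SteadyGlo luminescence measured ATXN2-luciferase expression after a fluorogenic Gly-Phe-AFC viability readout (25 uM final).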
# PINK1 modulator: modulators of PINK1 expression; AID 624263; Potency, µM (series often up to 76.6 µM), for inactives: at the top dose activation (PINK1 increase), usual class: activators; PINK1 immunofluorescence, high-content cytometry, 24 h; hit rate 0.2% among 410,000; active means well fitted activation curve with a large enough effect; inconclusive means small, poorly fitted or top-dose-only effect; cell line not stated here; further: potency means the concentration at half of the fitted maximal effect; % of control where 0% means no effect; nearly all actives have a fitted effect of over 65% in size
#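 Stable cell line, 250 cells/well, 12 h attachment; compounds pinned at 5 concentrations, 24 h; CCCP control. Fixed with nuclear dye, primary antibodies 12 h at 10 degrees C, secondary plus cell stain; laser-scanning cytometer read.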
# ATXN viability: cell viability loss in ATXN counter-screen; S2 cells (HEK-293 line with an ATXN2-luciferase reporter) viability, CellTiter-Fluor protease fluorescence, 24 h; Potency, µM (doses to about 56.7 µM), hits mostly cytotoxic; hit rate 0.49% among 400,000; further: potency means the concentration at half of the fitted maximal effect; nearly all actives have a fitted effect of over 40% in size
# SW480 rerep: induces DNA re-replication in SW480 colon adenocarcinoma cells; SW480 DNA re-replication, Hoechst DNA content imaging, 48 h; Potency, µM (top dose mostly 46.1 µM), for the others: at the highest dose re-replication activation, hits mostly activators; hit rate 1.8% among 340,000; AID 624297; further: potency means the concentration at half of the fitted maximal effect; % of control where 0% means no effect; nearly all actives have a fitted effect of over 55% in size
#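 250 cells/well; 23 nL cpd via pin tool; 48 hr, 37 C, 5% CO2; Hoechst 40 min; imager read of total nuclear intensity, ex 405/em 500-530 nm.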
# MCF10A rerep: induces DNA re-replication in MCF 10a normal breast cells. MCF 10A DNA re-replication, Hoechst nuclear intensity, 48 h. Potency, µM (doses to about 46.1 µM), without a hit: top-dose activity, positive = re-replication, hits mostly activators. hit rate 2.9% among 350,000; further: potency means the concentration at half of the fitted maximal effect; % of control where 0% means no effect; nearly all actives have a fitted effect of over 50% in size
# IL1B secr inh: blocks inflammasome-driven IL-1 beta release; THP-1 LPS/ATP IL-1B secretion, AlphaLISA, 16 h; active compounds read low; activity change, % at 57.5 µM; hit rate 4.7% among 360,000; in the data active means activity change below about -50%; inconclusive means mostly about -30% to -49%; further: on the % scale 0 is the no-effect control and ±100 the full control effect
#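 Secreted IL-1B measured by AlphaLISA bead assay after 16 h compound exposure of THP-1 cells; compounds (final up to 57.5 uM) added 1 h before LPS (250 ng/mL) and ATP (1.25 mM) stimulation; lower signal means less secretion.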
# Numbers without * were called inactive; i = inactive; ? = inconclusive; nt = no result shown; ! = not active in a repeat; [ ] = another dose, or the depositor's remark. The list is not random: actives were taken first. Their share in the collection is about 7.1%. Unless noted, the call rests on the fitted dose curve; in most records, active means well fitted curve in the direction sought with a large enough effect; inconclusive means small, poorly fitted or top-dose-only effect, or another doubt; inactive means no such curve, though single readings can be large; an effect the other way counts as inactive or inconclusive.
SMILES,ATXN2 expr inh,PINK1 modulator,ATXN viability,SW480 rerep,MCF10A rerep,IL1B secr inh
COc1ccc(-n2c(/C=C/c3cccc4ccccc34)nc3ccccc3c2=O)cc1Cl,nt,1.3%,nt,nt,nt,nt
O=C(Cc1c(F)cccc1Cl)NNC(=O)c1ccc(Br)s1,3.7%,4.1%,i,2.3%,-1.6%,15.8
Cc1cc(C)c(C)c(S(=O)(=O)NC2CCN(Cc3ccccc3)CC2)c1C,0.5%[11.3 µM],3.1%,i,-4.1%,17.6%,-73.2*
OCCN1CCN(c2nc(-c3ccccc3O)nc3ccccc23)CC1,?,-1.1%,i,?,18.7%,-82.3*
CCOc1ccc(Sc2cc(C(=O)NCCCOC)c3ccccc3n2)cc1,nt,-0.6%,nt,nt,nt,nt
Cc1ccc(C(=O)NCCC(C)C)cc1NC(=O)c1nsc2ccccc12,-38.0%,6.5%,nt,nt,nt,nt
Cc1nn(Cc2c(Cl)cccc2Cl)c(C)c1NC(=O)c1sc2ccccc2c1Cl,-32.0%,1.4%,i,?,10µM*,6.5
COc1ccc(C(=O)N/N=C(\C)c2ccccn2)cc1OC,?,-1.3%,?,?,?,-78.9*
COc1ccc(-c2noc(-c3ccc(N4CCN(c5ccccc5OC)CC4)c([N+](=O)[O-])c3)n2)cc1,7.5%,2.1%,i,nt,nt,nt
O=C1[C@H]2[C@H](C=CC[C@H]2C(=O)N2CCN(c3ccccc3)CC2)CCN1Cc1ccc(Cl)c(Cl)c1,?,21.4%,?,?,?,-51.2*
Nc1ccc2c(c1)Cc1cc(N)c(Cl)cc1-2,27.4%,1.1%,i,-5.2%,14.4%,-4.6
COc1ccccc1CCNC(=O)C(=O)NCC(c1ccco1)S(=O)(=O)c1ccc(F)cc1 (configuration not stated),nt,1.2%,nt,nt,nt,nt
CCOc1ccc(NC(=S)N2CCCN(Cc3cccc(Cl)c3)C2)cc1,0.0%,0.5%,i,?,?,-60.7*
COc1cccc(-n2c(SC)nnc2C2CCN(CCC(C)c3ccc(C)o3)CC2)c1 (configuration not stated),nt,0.5%,i,nt,nt,nt
COc1ccc(-c2noc(N3CCC(C(=O)N(C)c4cc(Cl)ccc4OC)CC3)n2)cc1,?,-0.9%,?,nt,nt,nt
Cc1ccc(NC(=O)/C=C/c2ccco2)nc1,33.8%,7.4%,i,?,?,-29.2
Cc1ccc(NC(=O)CCCn2c(=O)c3cccn3c3cccnc32)cc1C,nt,5.0%,nt,nt,nt,nt
Cn1ccc2cc(S(=O)(=O)N3CCCN(C(=O)Nc4ccccc4Br)CC3)ccc21,8.9%,0.2%,i,nt,nt,nt
Cc1cccc(C(=O)Nc2nc3c(s2)CCCC3)c1,nt,5.2%,nt,nt,nt,nt
CCOC(=O)c1c(C)n(CC(O)CN(C)C)c2cc(Br)c(OC)cc12 (configuration not stated),?,1.9%,i,?,10.4%,-78.7*
CCNc1sc(S(C)(=O)=O)nc1S(=O)(=O)c1ccc(Cl)cc1,-10.7%,-1.0%,i,0.2%,-3.5%,?
CSc1ccccc1NC(=O)C1=CC(c2ccc3c(c2)OCO3)=NS(=O)(=O)N1C,-18.2%,-1.0%,?,nt,nt,nt
COCC(=O)Nc1cc(C(=O)N2CCN(c3ccc(Cl)cn3)CC2)c2c(c1)nc(C1CCC1)n2C,nt,2.6%,i,nt,nt,nt
Cc1ccc(OCc2cc(C(=O)NCC(C)(C)N3CCOCC3)no2)cc1C,28.5%,0.1%,i,24.4%,?,-69.6*
CCOc1ccc(NC2=CC(=O)CCC2)cc1,-6.0%,1.0%,i,2.0%,3.9%,14.1
SMILES,ATXN2 expr inh,PINK1 modulator,ATXN viability,SW480 rerep,MCF10A rerep,IL1B secr inh
CNC(=O)/C(C#N)=C/c1c(N2CCN(C)CC2)nc2c(C)cccn2c1=O,-12.9%,-1.7%,i,?,-4.3%,-0.1
Cc1ccc2c(n1)Oc1ccc(C(C)C(=O)OCC(=O)N(C)C)cc1C2 (configuration not stated),31.6%,nt,i,nt,nt,nt
CC(=O)Nc1ccc(-c2csc(N/N=C(/C)c3ccccc3)n2)cc1,-7.2%,9.2%,i,-2.3%,10.8%,-70.4*
COc1ccc(NC(=O)c2cc(-c3ccc(C)c(C)c3O)n[nH]2)cc1Cl,-21.7%,10.9%,i,?,18.4µM*,25.7
COc1ccc(COc2cc(-c3cccc(OC)c3)nc3ccc(NC(=O)c4ccc(Cl)cc4)cc23)cc1,-19.4%,17.3%,?,23.1µM*,25.9µM*,103.6
COc1ccccc1N(CC(=O)N/N=C/c1c(O)ccc2ccccc12)S(C)(=O)=O,8.91µM*,0.5%,i,?,?,-6.9
Nc1ccc(-c2nc3ccc([N+](=O)[O-])cc3[nH]2)cc1,54.9%,2.3%,i,-2.3%,-7.2%,-80.0*
CCOc1ccc2ccccc2c1/C=N/NC(=O)c1cc(C)[nH]n1,1.1%,-1.3%,i,-31.0%,-5.9%,?
COCc1cc(C)nc2sc(C(=O)Nc3ccccc3F)c(N)c12,9.1%,-0.7%,nt,11.6µM*,6.51µM*,0.0
CCOC(=O)c1ccc(NC(=S)N(Cc2cccnc2)Cc2ccco2)cc1,-8.4%,0.7%,i,?,-1.4%,-3.0
COc1ccccc1/C=C/C(=O)Nc1cccnc1Cl,3.2%,-0.1%,i,-42.5%,7.5%,-54.9*
COc1cccc(/C=N/Nc2ncnc3scc(-c4ccccc4)c23)c1O,1.12µM*,-4.6%,i,?,13µM*,45.7
CCN(C(=O)c1cccn(Cc2cccc(Cl)c2)c1=O)c1ccccc1,2.1%,-3.9%,i,nt,nt,nt
CCc1ccc(C2c3c(oc4ccc(F)cc4c3=O)C(=O)N2CCc2ccc(OC)cc2)cc1 (configuration not stated),3.2%,-2.0%,i,nt,nt,nt
Fc1ccccc1N1CCN(c2c3c(nc4nncn24)CCC3)CC1,6.9%,1.0%,i,nt,nt,nt
C=CCOc1ccc2nc(NC(=O)OC)[nH]c2c1,8.4%,9.8%,?,1.3µM*,1.46µM*,40.9
COc1cc(NC(=O)c2ccco2)c(C(=O)OCC(=O)c2c[nH]c3ccccc23)cc1OC,nt,-0.9%,?,?,23.1µM*,26.1
O=C(NCCOc1nc(N2CCCCC2)nc(N2CCCCC2)n1)Nc1ccccc1,-31.8%,6.3%,?,6.6%,10.4%,-63.3*
N#C/C(=C\C=C\c1ccccc1)C(=O)NCc1ccco1,8.7%,0.4%,?,?,?,-81.2*
Cc1cc(C)nc(-n2nc(C)c(Sc3ccc(F)cc3)c2N)n1,30.9%,4.9%[38.3 µM],?,18.4µM*,3.26µM*,-10.8
COc1ccc(OC)c(-c2ccnc(-n3ncc(C(=O)N(C)CCc4ccccn4)c3C)n2)c1,nt,-0.2%,i,nt,nt,nt
